Hit rate of the full screen: of about 96,000 compounds, about 20,000 (21%) were called active. A selection follows. A number with no mark means an inactive call.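 The calls were made as follows: active = CYP2C19 inhibition above a set limit at 5 µM in the primary screen (cut at about 50% in these data); inactive = the rest.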

Sequence of Cytochrome P450 2C19 (Homo sapiens) (P33261 whole entry, looked up): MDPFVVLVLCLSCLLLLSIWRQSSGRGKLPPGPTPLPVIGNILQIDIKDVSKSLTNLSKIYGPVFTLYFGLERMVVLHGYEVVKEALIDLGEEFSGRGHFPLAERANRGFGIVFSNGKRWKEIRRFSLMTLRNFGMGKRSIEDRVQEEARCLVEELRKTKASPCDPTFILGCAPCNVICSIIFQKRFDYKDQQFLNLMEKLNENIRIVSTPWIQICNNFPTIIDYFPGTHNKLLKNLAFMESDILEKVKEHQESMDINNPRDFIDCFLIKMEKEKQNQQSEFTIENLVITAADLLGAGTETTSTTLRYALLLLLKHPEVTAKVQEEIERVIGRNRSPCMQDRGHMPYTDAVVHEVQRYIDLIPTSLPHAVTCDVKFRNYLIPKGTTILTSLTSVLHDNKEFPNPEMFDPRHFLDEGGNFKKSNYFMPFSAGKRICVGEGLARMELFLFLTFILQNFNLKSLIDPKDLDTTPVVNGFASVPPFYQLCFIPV

This assay addresses Cytochrome P450 2C19 (Homo sapiens) (UniProt P33261). Kind of assay: blockers of cytochrome P450 2C19 activity – biochemical, luminescence, ADME assay, primary screen (AID 778).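 Also: plate controls were negative control wells for no effect and 2.5 mM tranylcypromine positive control for full effect.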 Particulars: CYP2C19 Supersomes, luciferin-H EGE luminescence, 30 min; at 5 µM; active compounds read high.
For the molecule `CCC/C(=N\O)c1c[nH]c2ccccc12`, the inhibition was 72.6% (active).

Turning to `N#Cc1ccc(Cn2cc(C(=O)c3ccco3)c3ccccc32)cc1`, the inhibition is 9.2%.

Consider `O=C1/C(=C\c2ccc3c(c2)OCO3)N2CCC1CC2`, for which the inhibition is 40%.

In the case of `Cc1cc(OCc2cc(C(=O)O)oc2C)c2c3c(c(=O)oc2c1)CCCC3`, the inhibition was -33%.

On to `CCOc1ccc(C2SCC(=O)Nc3c2c(C)nn3C2CCOC(C)(C)C2)cc1` (stereo not given), for which the inhibition is 7%.

Consider `O=C(c1cc(S(=O)(=O)N2CCOCC2)ccc1F)N1CCC2(CC1)OCCO2`, for which the inhibition is -8%.

With `CCN(CC)C(=O)c1ccc(NC(=O)c2cc(-n3cnnc3)ccc2Cl)cc1`, the inhibition was 11.1%.

In the case of `CN1CCN(Cc2ccccc2C(F)(F)F)CC1`, the inhibition was 7.9%.

Turning to `COc1ccccc1-n1c(O)c(C=NC2CC2)c(=O)[nH]c1=O`, the inhibition was 42.1%.

On to `CC(C)c1ccc(OCC(=O)N2CCN(C)CC2)c(Br)c1`, for which the inhibition was 76% (active).

Consider `CC[N+](CC)(CC)CCCCCCCCCC[N+](CC)(CC)CC`, for which the inhibition is 14.9%.

As for `Cc1ccc(N(C)C(=O)Oc2cccc3ccc(C)nc23)cc1`, the inhibition was 55.4% (active).

For the molecule `CCOC(=O)c1c(-c2ccccc2)oc2ccc(OC(=O)N(C)C)cc12`, the inhibition was 60.7% (active).

Turning to `CCCC(C)n1[nH]c(=O)c2c1NC(=O)CSC2c1ccc(OC)c(OC)c1` (stereo not given), the inhibition was 7.2%.

Regarding `O=c1c2ccccc2nc(-c2ccco2)n1-c1ccc(Br)cn1`, the inhibition was -3.5%.

Regarding `CCOC(=O)C1CN(C)CCC1=O` (stereo not given), the inhibition was -3.5%.

Consider `CCOC(=O)C(O)(c1ccc(N)c(OC)c1)C(F)(F)F` (stereo not given), for which the inhibition was 20.4%.

As for `CNP1(NC)=Nc2nn(-c3ccccc3)c(N)c2C(c2ccccc2)=N1`, the inhibition is -1.8%.

For the molecule `CCN1c2nc3c(C)cccn3c(=O)c2CC2(C(=O)N(C)C(=O)N(C)C2=O)C1C` (stereo not given), the inhibition was -11.5%.

In the case of `Cc1cc(C)cc(NC(=S)NC2CC3CCCC(C2)N3Cc2cccs2)c1` (stereo not given), the inhibition is 22.1%.

On to `CC(=O)N1CN2CN(C(C)=O)CC(C(=O)c3ccc(Br)cc3)(C2)C1`, for which the inhibition is -5.5%.

For `CCCCCCN=C(CC)c1c(O)n(CCCC)c(=O)[nH]c1=O`, the inhibition was 73.6% (active).

For the molecule `COc1cc(Cn2c(N)c(C(=O)NCc3ccco3)c3nc4ccccc4nc32)cc(OC)c1OC`, the inhibition was 93.2% (active).

As for `Nc1ccc(C(=O)N/N=C2/CN3CCC2CC3)cc1`, the inhibition is 15.9%.

On to `CC(=O)c1ccc(OC(NC(=O)Cc2ccccc2)C(Cl)(Cl)Cl)cc1` (stereo not given), for which the inhibition was 83.1% (active).

As to `COc1ccc(-c2nc(CS(=O)CC(=O)N3CCC4(CC3)OCCO4)c(C)o2)cc1` (stereo not given), the inhibition was 13.3%.

As to `O=C(CCN1CCCCC1)NCC(=O)Nc1ccc(Br)cc1C(=O)c1ccccc1`, the inhibition was -17.3%.

On to `N[C@@H](Cc1c[nH]c2ccccc12)c1nnc(SCc2c(F)cccc2Cl)o1`, for which the inhibition was 74.1% (active).

As to `CCN(CC)P(=O)(Oc1cccc(C)c1)N(CC)CC`, the inhibition was 78.8% (active).

As for `Cc1ccc(C)c(NC2=NCCCS2)c1`, the inhibition was 7.4%.

Turning to `CCc1cccc2c(C#N)cn(CC(=O)N3CCOCC3)c12`, the inhibition is 6.7%.

As to `CN1CCC(N(C)Cc2cccnc2)CC1`, the inhibition is -0.7%.

For the molecule `CC1(C)C(c2ccccc2)=NC(c2cccnc2)=[N+]1[O-]`, the inhibition was 16.4%.

For the molecule `Cc1ccc2c(c1)C1CN(C)CCC1N2C(=O)Cn1nnc(-c2ccccc2F)n1` (stereo not given), the inhibition is 8.3%.

As for `CCCCCn1c(=O)c(C(=O)NCc2ccccn2)c(O)c2ccccc21`, the inhibition is 26%.

On to `CC(=NC1CCN(Cc2ccccc2)CC1)c1c(O)n(C)c(=O)n(C)c1=O`, for which the inhibition is 8.1%.

Regarding `CCN1CCN(C(=O)Cc2coc3cc(C)cc(C)c23)CC1`, the inhibition was 89.1% (active).

In the case of `COc1ccccc1N1CCN(C(CNC(=O)Oc2ccccc2)c2cccnc2)CC1` (stereo not given), the inhibition was 39.7%.

As to `COC(=O)C(c1ccccc1)N1CCCCCC1` (stereo not given), the inhibition was 12.8%.

In the case of `O=C(CSC1c2ccccc2-c2ccccc21)N/N=C/c1ccccc1`, the inhibition is 25.3%.

For `COc1ccc(S(=O)(=O)NCc2ccc(C(=O)N3CCC4(CC3)OCCO4)cc2)cc1`, the inhibition was -0.4%.

For `CC(C)c1ccc(O)c(CN2CCN(c3ccccc3)CC2)c1`, the inhibition was 19.8%.

`Cc1ccc(P(=S)(c2ccc(C)o2)N2CCOCC2)o1`: the inhibition was 36.5%.

As for `Cn1c(O)c(C=NCCCC(=O)O)c(=O)n(C)c1=O`, the inhibition is -13.4%.

As to `CCc1nc2ccccc2c(=O)n1-c1cccc(OC)c1`, the inhibition was 33.5%.

`CN1CCN(C(=O)COc2ccc(C(C)(C)C)cc2Br)CC1`: the inhibition is 66.5% (active).

For `CCOC(=O)c1c(N)n(Cc2ccccc2)c2nc3ccccc3nc12`, the inhibition was -1%.

For the molecule `COc1ccccc1CN1CCN(C(=O)Cc2ccccc2)CC1`, the inhibition is 68.1% (active).

`CC(=NCc1ccc2c(c1)OCO2)c1c(O)[nH]c(=O)[nH]c1=O`: the inhibition is -13.9%.

Turning to `CN(C)C(=O)NC(O)C(Cl)(Cl)Cl` (stereo not given), the inhibition is 23.9%.

As to `Cc1nc2ccccn2c1P(=S)(N1CCCCC1)N1CCCCC1`, the inhibition is 17.2%.

In the case of `Cc1cccc(-n2c(C)nc3cc(C(=O)N4CCC5(CC4)OCCO5)ccc32)c1`, the inhibition was 6.6%.

For `CCOC(=O)c1c(C)c(C(=O)N2CCC3(CC2)OCCO3)c(C)n1CC`, the inhibition was 49.7%.

As to `c1ccc(C2NCc3ccccc3-n3cccc32)cc1` (stereo not given), the inhibition was 33%.

Take `CC(=O)Nc1ccccc1C(=O)OCC(=O)c1cccc2ccccc12`: the inhibition was 51.1% (active).

As to `Cc1ccc(Cn2nnnc2CN2CCC(n3nnc4ccccc43)CC2)cc1`, the inhibition is 87.4% (active).

As for `COc1ccc(C2NCc3ccc4c(c3-n3cccc32)OCO4)cc1OC` (stereo not given), the inhibition is 77.5% (active).

Regarding `COC(=O)N(c1ccc(OC)cc1)P1(=S)OCCC(C)O1` (stereo not given), the inhibition was 21.5%.

`CCOC(=O)C(O)(c1ccc(NC(=O)c2ccco2)c(OC)c1)C(F)(F)F` (stereo not given): the inhibition was 25.1%.

With `CCOc1ccc(CN(CCCl)CCCl)cc1C(=O)OC`, the inhibition is 63.9% (active).

Regarding `c1cncc(CNC2=NCCC2)c1`, the inhibition is -16.9%.

`O=C(CN1CCCCC1)Nc1ccc(Br)cc1C(=O)c1ccccc1Cl`: the inhibition is 10.3%.

`Fc1cccc(F)c1CN1CCN(Cc2c(F)cccc2F)CC1`: the inhibition was 94.4% (active).

For `CC(=O)N(C1=NCCCS1)c1ccccc1F`, the inhibition is 7.3%.

In the case of `COc1ccc(C(=O)C2CN(C)CC2C(=O)c2ccc(OC)cc2)cc1` (stereo not given), the inhibition is 8.9%.

As usually defined, the inhibition is the relative decrease from the control value, in per cent.

Values taken from PubChem BioAssay AID778 (Sanford-Burnham Center for Chemical Genomics, 2007).
